The values below come from PubChem BioAssay AID504321 (NMMLSC, 2011).

Values joined by “and” are separate entries in the source; they are usually repeats but may differ in a detail not shown here. Identical values can stand only once. Values without a mark were called inactive. Active and inactive are the calls of the source.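 Rule for the calls: active = GFP response vs DMSO above 150% with enough events counted; inconclusive = fewer than 70 events counted for a yeast strain; inactive = the rest.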

The test in a line: MEP2-GFP expression modulation in yeast, confirmation, flow cytometry, third cherry pick, S. cerevisiae (AID 504321).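 Note: median per-cell GFP fluorescence by flow cytometry across all yeast cells; ratio of sample to DMSO median GFP so 100% equals the DMSO level.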 The conditions noted are these: S. cerevisiae MEP2-GFP strain, 3 h, at 10 µM, active compounds read high. (In general: A flow cytometer gives signals particle by particle.)
On to `CC(=O)C(Cl)C(=O)Nc1ccccc1` (centres undefined), for which the GFP response vs DMSO is 118%.

For the compound `Cc1nc(Nc2ccc(Br)cc2Br)c([N+](=O)[O-])c(=O)[nH]1`, the GFP response vs DMSO was 112%.

Take `CS(=O)(=O)c1nc(-c2ccc(F)cc2)cc(C(F)(F)F)n1`: the GFP response vs DMSO was 133%.

In the case of `COc1cccc2c(Cl)c(CCCl)c(C)nc12`, the GFP response vs DMSO is 101%.

With `CC(=O)Nc1ccc(-c2nc3cc(Cl)ccc3o2)cc1`, the GFP response vs DMSO was 108%.

As for `COc1cc(=O)n(C)c2c(O)cccc12`, the GFP response vs DMSO is 110%.

Consider `COC(=O)c1cc(=O)c2cccc(OC)c2[nH]1`, for which the GFP response vs DMSO is 110%.

With `C[n+]1cccc2cccc([O-])c21`, the GFP response vs DMSO is 116%.

`COc1cccc2c(O)cc(=O)n(C)c12`: the GFP response vs DMSO is 108%.

Regarding `Cc1ccc(NC(=O)O/N=C2\CCCCC2c2ccc([N+](=O)[O-])cc2[N+](=O)[O-])cc1` (centres undefined), the GFP response vs DMSO was 105%.

`O=C(/C=C/Nc1cccc(O)c1)c1ccccc1`: the GFP response vs DMSO was 112%.

`C=CCNc1nc(N)c([N+](=O)[O-])c(Nc2cccc(Cl)c2)n1`: the GFP response vs DMSO was 108%.

Regarding `OCc1ccc(O)c2ncccc12`, the GFP response vs DMSO was 99%.

As for `CNc1cccc2c1C(=O)c1ccccc1C2=O`, the GFP response vs DMSO was 114%.

Turning to `COc1cccc(NC(=O)CC(C)=O)c1`, the GFP response vs DMSO was 108%.

As for `Nc1[nH]c(=O)nc(Nc2ccccc2)c1N=O`, the GFP response vs DMSO is 108%.

In the case of `Nc1ccc(O)c2c1C(=O)c1ccccc1C2=O`, the GFP response vs DMSO is 112%.

Take `O=C(O)c1ccc2cccnc2c1O`: the GFP response vs DMSO was 101%.

On to `Oc1c(I)cc(Cl)c2cccnc12`, for which the GFP response vs DMSO was 181% (active).

As to `CC1=CN2C(=N)/C(=C/c3ccco3)C(=O)N=C2S1`, the GFP response vs DMSO was 105%.

With `Cc1cccc(C)c1Nc1ncnc(N)c1[N+](=O)[O-]`, the GFP response vs DMSO was 103%.

`O=C1c2ccccc2C(=O)c2c1cccc2N(CCO)CCO`: the GFP response vs DMSO is 108%.

In the case of `O=C(O)c1ccccc1-c1ccccc1C(=O)Nc1ccc(-c2nc3cc(Cl)ccc3o2)cc1`, the GFP response vs DMSO was 116%.

In the case of `COc1cccc2c(=O)c(C(=O)O)c[nH]c12`, the GFP response vs DMSO is 116%.

In the case of `C=CCNc1ncnc2ccccc12`, the GFP response vs DMSO is 114%.

On to `CNc1nc(N)c([N+](=O)[O-])c(Nc2cccc(Cl)c2)n1`, for which the GFP response vs DMSO was 170% (active).

Turning to `COc1cccc(N/C(C)=C/C(=O)c2ccc(Br)cc2)c1`, the GFP response vs DMSO is 101%.

With `Nc1cccc2c1C(=O)c1ccc(Cl)cc1C2=O`, the GFP response vs DMSO was 116%.

For the compound `CSc1ccccc1OCc1cc(C(=O)N2CCN(C)C(c3ccccc3)C2)no1` (centres undefined), the GFP response vs DMSO was 103%.

`COc1ccccc1Nc1nc(NCCO)nc(N)c1[N+](=O)[O-]`: the GFP response vs DMSO was 105%.

In the case of `O=C(O)c1ccc2cccc(O)c2n1`, the GFP response vs DMSO was 110%.

`O=C(O)CCCCCNc1ncnc2ccc(Br)cc12`: the GFP response vs DMSO was 101%.

For the compound `Cc1cc(C)c2ccc(N)nc2c1O`, the GFP response vs DMSO was 108%.

With `NC(=O)c1ccnc2c(O)cccc12`, the GFP response vs DMSO is 108%.

For `Oc1c(Br)cc(Br)c2cccnc12`, the GFP response vs DMSO is 189% (active).

With `COc1ccc(-c2cc(C(F)(F)F)nc(S(C)(=O)=O)n2)cc1OC`, the GFP response vs DMSO was 114% and 121%.

On to `C=CCNc1ncnc2ccc(Br)cc12`, for which the GFP response vs DMSO is 110%.

`O=C(Nc1ccc(-c2nc3ccccc3o2)cc1)c1cccnc1`: the GFP response vs DMSO was 103%.

As to `Cn1c(NCCO)nc2c(c1=O)C1(CCCCC1)Cc1ccccc1-2`, the GFP response vs DMSO is 108%.
